Holding throughout (details): incubation time: 27 h, anaerobic, 37 °C
The test system of test [1] is Clostridium sporogenes DSM 1664. Briefly: growth (OD595) fold change vs plate DMSO controls (fold change (ratio)); higher = more growth. A digest of the protocol:
(§1)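 Growth is the fold change relative to the median of plate DMSO controls. Readings came from anaerobic mGAM cultures in 96-well plates grown for 27 h at 37 °C and read at 595 nm. They were blank-subtracted, corrected for compound background with 20 µM compound solutions in water, and converted to OD with a calibration factor of 5. Values are means of 2 biological replicates, and fold changes above 1.5 were set to NA.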

For test [2], the system named is Escherichia coli IAI1. Described as above. An outline of the steps:
as §1

The subject of test [3] is Klebsiella aerogenes DSM 30053. The description is as above. A digest of the protocol: as §1
Test [4] deals with Ruminococcus gnavus DSM 108212. Described as above. An outline of the steps: as §1
Test [5] relates to Klebsiella aerogenes DSM 30053. Briefly: fold change of Histamine concentration vs plate DMSO controls (fold change (ratio)); higher = more amine produced, active = hit call of the paper (significant change in both replicates, either direction). A digest of the protocol:
(§2)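 Amine values are fold changes relative to DMSO-only wells on the same plate. They derive from 27 h, 37 °C anaerobic mGAM cultures of four gut bacterial strains in 80 µL wells, dosed at 20 µM final, or 50 µM final for sweeteners. Extraction of the whole culture, LC–triple-quadrupole MS in dynamic MRM mode, external calibration curves and within-batch drift correction were used, with 2 biological replicates averaged.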

The test system of test [6] is Clostridium sporogenes DSM 1664. The test can be described thus: fold change of Tryptamine concentration vs plate DMSO controls (fold change (ratio)); higher = more amine produced, active = hit call of the paper (significant change in both replicates, either direction). An outline of the steps:
as §2

The subject of test [7] is Ruminococcus gnavus DSM 108212. The description is as above. An outline of the steps:
as §2

Test [8] relates to Escherichia coli IAI1. The test can be described thus: fold change of Putrescine concentration vs plate DMSO controls (fold change (ratio)); higher = more amine produced, active = hit call of the paper (significant change in both replicates, either direction). An outline of the steps:
as §2

Test [9] relates to Klebsiella aerogenes DSM 30053. The description is as above. An outline of the steps: as §2
Test [10] has as its system Escherichia coli IAI1. Briefly: fold change of Cadaverine concentration vs plate DMSO controls (fold change (ratio)); higher = more amine produced, active = hit call of the paper (significant change in both replicates, either direction). A digest of the protocol:
as §2

For test [11], the system named is Klebsiella aerogenes DSM 30053. Described as above. A digest of the protocol:
as §2

Test [12] concerns Ruminococcus gnavus DSM 108212. Briefly: fold change of 2-Phenylethylamine concentration vs plate DMSO controls (fold change (ratio)); higher = more amine produced, active = hit call of the paper (significant change in both replicates, either direction). An outline of the steps: as §2

Structures can show the parent of a compound that is named as a salt.

Regarding `CC(C)(C)NC[C@H](O)COc1ccccc1C1CCCC1` [Penbutolol sulfate] (20 µM), the growth stood at 0.971 in test [1], 1.21 in the test with Escherichia coli IAI1 [2], 0.985 in test [3] and 0.952 in test [4]. In addition, the “fold change of Histamine concentration” value in test [5] is 1.02 (inactive). Also, the entries for the “fold change of Tryptamine concentration” value in [6] and in test [7] were 1.03 (inactive) and 1.11 (inactive), respectively. The “fold change of Putrescine concentration” value in the test with Escherichia coli IAI1 [8] was 1.1 (inactive); in test [9] it was 0.997 (inactive). Besides, the “fold change of Cadaverine concentration” value is 1.02 (inactive) in the test on Escherichia coli IAI1 [10] and 0.98 (inactive) in test [11]. Besides, the “fold change of 2-Phenylethylamine concentration” value in [12] was 1.25 (inactive).
On to `CC[C@H](C)[C@H](NC(=O)[C@H](Cc1ccc(O)cc1)NC(=O)[C@@H](NC(=O)[C@H](CCCN=C(N)N)NC(=O)[C@@H](N)CC(=O)O)C(C)C)C(=O)N[C@@H](Cc1cnc[nH]1)C(=O)N1CCC[C@H]1C(=O)N[C@@H](Cc1ccccc1)C(=O)O` [Angiotensin II (Human) Trifluoroacetic acid salt] (20 µM), for which the growth is 1.02 in test [1], 1.03 in the test on Escherichia coli IAI1 [2], 0.987 in test [3] and 0.979 in test [4]. Besides, the “fold change of Histamine concentration” value in test [5] is 1.01 (inactive). The “fold change of Tryptamine concentration” value was 1.07 (inactive) in test [6] and 1.09 (inactive) in [7]. For the same compound, the “fold change of Putrescine concentration” value is 0.966 (inactive) in the test on Escherichia coli IAI1 [8] and 0.983 (inactive) in test [9]. Besides, the figures for the “fold change of Cadaverine concentration” value (in the test with Escherichia coli IAI1 [10]; in [11]) were 0.934 (inactive) and 0.994 (inactive), respectively. Also, in test [12], the “fold change of 2-Phenylethylamine concentration” value is 1.14 (inactive).
Take `O=C(OCC(O)CO)c1ccccc1Nc1ccnc2cc(Cl)ccc12` (centres undefined) [Glafenine hydrochloride] (20 µM): the growth came to 1.08 in [1], 0.957 in the test on Escherichia coli IAI1 [2], 0.977 in [3] and 0.831 in test [4]. For the same compound, the “fold change of Histamine concentration” value in test [5] is 1.01 (inactive). Besides, the “fold change of Tryptamine concentration” value is 0.965 (inactive) in test [6] and 1.03 (inactive) in test [7]. For the same compound, the entries for the “fold change of Putrescine concentration” value (in the test with Escherichia coli IAI1 [8]; in test [9]) were 0.998 (inactive) and 0.999 (inactive), respectively. The “fold change of Cadaverine concentration” value is 0.998 (inactive) in the test with Escherichia coli IAI1 [10] and 1.01 (inactive) in [11]. For the same compound, the “fold change of 2-Phenylethylamine concentration” value in test [12] is 1.04 (inactive).
Regarding `O=P(O)(O)C(O)(Cc1cccnc1)P(=O)(O)O` [Risedronic acid monohydrate] (20 µM), the growth in test [1] was 1.08; in the test on Escherichia coli IAI1 [2] it was 1.12; in test [3], 1; in test [4] it was 0.913. Besides, the “fold change of Histamine concentration” value in [5] was 1.05 (inactive). Besides, the “fold change of Tryptamine concentration” value in test [6] and in test [7] was 1.04 (inactive) throughout. Besides, the “fold change of Putrescine concentration” value is 1.2 (inactive) in the test on Escherichia coli IAI1 [8] and 1.02 (inactive) in test [9]. Moreover, the “fold change of Cadaverine concentration” value in the test on Escherichia coli IAI1 [10] is 0.97 (inactive); in test [11], 1.01 (inactive). In addition, the “fold change of 2-Phenylethylamine concentration” value in test [12] is 1.07 (inactive).
Turning to `CC(C)NC[C@H](O)COc1cccc2ccccc12` [(S)-(-)-Propranolol hydrochloride] (20 µM), the growth in test [1] is 0.943; in the test with Escherichia coli IAI1 [2] it was 1.03; in test [3], 1.07; in [4], 1.14. In addition, the “fold change of Histamine concentration” value in test [5] is 0.885 (inactive). For the same compound, the figures for the “fold change of Tryptamine concentration” value in test [6] and in [7] were 1.02 (inactive) and 1 (inactive), respectively. Besides, the “fold change of Putrescine concentration” value in the test with Escherichia coli IAI1 [8] is 0.986 (inactive); in test [9] it was 0.993 (inactive). The “fold change of Cadaverine concentration” value in the test on Escherichia coli IAI1 [10] was 0.968 (inactive); in test [11] it was 1.01 (inactive). Besides, in [12], the “fold change of 2-Phenylethylamine concentration” value is 1.02 (inactive).
As for `N/C(=N\C(=O)c1nc(Cl)c(N)nc1N)NCc1ccccc1` [Benzamil hydrochloride] (20 µM), the growth in test [1] is 0.787; in the test on Escherichia coli IAI1 [2], 0.962; in test [3], 0.958; in [4], 0.861. The “fold change of Histamine concentration” value in test [5] is 0.932 (inactive). Besides, the “fold change of Tryptamine concentration” value is 1.03 (inactive) in test [6] and 0.961 (inactive) in test [7]. Further, the “fold change of Putrescine concentration” value with Escherichia coli IAI1 [8] was 0.807 (inactive); in test [9] it was 0.965 (inactive). The “fold change of Cadaverine concentration” value is 1.48 (inactive) in the test with Escherichia coli IAI1 [10] and 0.991 (inactive) in test [11]. Moreover, the “fold change of 2-Phenylethylamine concentration” value in test [12] was 0.936 (inactive).
Take `CNCCCN1c2ccccc2CCc2ccccc21` [Desipramine hydrochloride] (20 µM): the growth in test [1] worked out at 0.96; in the test with Escherichia coli IAI1 [2] it was 1.09; in test [3] it was 0.971; in test [4], 1.12. Besides, the “fold change of Histamine concentration” value in test [5] was 1.06 (inactive). In addition, the “fold change of Tryptamine concentration” value was 0.982 (inactive) in [6] and 0.946 (inactive) in [7]. For the same compound, the “fold change of Putrescine concentration” value (with Escherichia coli IAI1 [8]; in test [9]) was 1.01 (inactive) each time. For the same compound, the entries for the “fold change of Cadaverine concentration” value (in the test on Escherichia coli IAI1 [10]; in test [11]) were 1.56 (inactive) and 0.987 (inactive), respectively. Besides, the “fold change of 2-Phenylethylamine concentration” value in test [12] is 0.934 (inactive).
Turning to `CCn1cc(C(=O)O)c(=O)c2cc(F)c(N3CCNC(C)C3)c(F)c21` (centres undefined) [Lomefloxacin hydrochloride] (20 µM), the growth in test [1] was 0.0338; in the test on Escherichia coli IAI1 [2], 0.0575; in [3], 0.252; in [4], 1.01. For the same compound, the “fold change of Histamine concentration” value in [5] is 0.0674 (active). In addition, the “fold change of Tryptamine concentration” value in [6] was 0.0603 (active); in [7], 1.03 (inactive). In addition, the “fold change of Putrescine concentration” value in the test with Escherichia coli IAI1 [8] was 0.781 (active); in [9], 0.627 (active). In addition, the “fold change of Cadaverine concentration” value with Escherichia coli IAI1 [10] is 0.166 (active); in test [11], 0.981 (inactive). Further, the “fold change of 2-Phenylethylamine concentration” value in test [12] was 1.03 (inactive).
Consider `Clc1ccc(C(Cn2ccnc2)OCc2ccsc2Cl)c(Cl)c1` (centres undefined) [Tioconazole] (20 µM), for which the growth in test [1] came out at 1.21; in the test on Escherichia coli IAI1 [2], 0.866; in test [3], 0.838; in test [4], 0.0103. Moreover, in [5], the “fold change of Histamine concentration” value is 1.05 (inactive). Moreover, the “fold change of Tryptamine concentration” value was 0.957 (inactive) in test [6] and 0.26 (active) in [7]. For the same compound, the “fold change of Putrescine concentration” value (with Escherichia coli IAI1 [8]; in test [9]) was 1.01 (inactive) in each case. Moreover, the “fold change of Cadaverine concentration” value in the test with Escherichia coli IAI1 [10] is 0.982 (inactive); in test [11], 0.997 (inactive). Also, the “fold change of 2-Phenylethylamine concentration” value in test [12] was 0.275 (active).
As for `COC(=O)[C@H](Cc1ccccc1)NC(=O)[C@H](CC(=O)O)NCCC(C)(C)C` [Neotame] (50 µM), the growth in test [1] was 1.05; with Escherichia coli IAI1 [2] it was 1; in test [3], 1.04; in test [4], 1.07. The “fold change of Histamine concentration” value in [5] is 0.99 (inactive). Besides, the “fold change of Tryptamine concentration” value in test [6] was 1.05 (inactive); in [7] it was 1.01 (inactive). Further, the “fold change of Putrescine concentration” value (in the test on Escherichia coli IAI1 [8]; in test [9]) was 1.01 (inactive) in each case. Moreover, the “fold change of Cadaverine concentration” value with Escherichia coli IAI1 [10] was 0.933 (inactive); in test [11], 1.02 (inactive). Further, the “fold change of 2-Phenylethylamine concentration” value in [12] is 1.02 (inactive).
Regarding `CC(=O)Nc1ccc(CC(=O)O)cc1` [Actarit] (20 µM), the growth came out at 0.864 in [1], 0.972 in the test with Escherichia coli IAI1 [2], 1.03 in test [3] and 1.11 in [4]. Besides, in test [5], the “fold change of Histamine concentration” value was 1.02 (inactive). Moreover, the entries for the “fold change of Tryptamine concentration” value in test [6] and in test [7] were 1.03 (inactive) and 0.992 (inactive), respectively. Besides, the “fold change of Putrescine concentration” value in the test on Escherichia coli IAI1 [8] is 1.35 (inactive); in test [9], 1 (inactive). For the same compound, the “fold change of Cadaverine concentration” value is 0.96 (inactive) in the test on Escherichia coli IAI1 [10] and 1.01 (inactive) in test [11]. In addition, the “fold change of 2-Phenylethylamine concentration” value in test [12] is 0.944 (inactive).
Consider `Cc1c(O)cccc1C(=O)N[C@@H](CSc1ccccc1)[C@H](O)CN1C[C@H]2CCCC[C@H]2C[C@H]1C(=O)NC(C)(C)C` [Nelfinavir mesylate] (20 µM), for which the growth in test [1] came out at 1.07; with Escherichia coli IAI1 [2] it was 1.09; in test [3], 1.01; in test [4], 0.967. In addition, the “fold change of Histamine concentration” value in [5] was 0.979 (inactive). The “fold change of Tryptamine concentration” value in test [6] is 0.96 (inactive); in [7] it was 0.829 (inactive). Further, the “fold change of Putrescine concentration” value in the test on Escherichia coli IAI1 [8] was 1.05 (inactive); in test [9], 1.02 (inactive). In addition, the figures for the “fold change of Cadaverine concentration” value (in the test on Escherichia coli IAI1 [10]; in [11]) were 1.01 (inactive) and 1 (inactive), respectively. In addition, the “fold change of 2-Phenylethylamine concentration” value in test [12] is 0.894 (inactive).

The values above are taken from the supplement of paper PMC12494721.
